# Experimental data published in PubChem BioAssay (NCATS).
# Results filed as inconclusive are left out. A call without a number means that no potency is given here. Activity calls are given as the source filed them. Unless noted, the call rests on the fitted dose curve.
# Key:
# [1] = Primary qHTS for inhibitors of SARS-S pseudo-typed particle cell entry (AID 1479145); further: nearly all actives have a fitted effect of over 45% in size; further: potency means the concentration at half of the fitted maximal effect
# [2] = Primary qHTS for inhibitors of La Crosse Virus (LACV) - induced cell death in SH-SY5Y cells (AID 1508616; active means well fitted curve in the direction sought with a large enough effect; an effect the other way counts as inactive or inconclusive;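 further: top concentration of the series differs between compounds; higher means more rescue of cells from virus-induced death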)
# Outline: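 Rescue of virus-induced death was read as ATPLite luminescence after 6 days at 37C, scaled between DMSO wells with LACV and without virus. Cells were SH-SY5Y, 6000/well, infected at 0.01 MOI after compound addition.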
# [3] = target: Calcium and integrin-binding protein 1 (Homo sapiens) (UniProt Q99828); assay: Primary qHTS for Identification of Calcium Integrin Binding Protein 1 (CIB1) Competitor (AID 1508620; active means well fitted curve in the direction sought with a large enough effect; an effect the other way counts as inactive or inconclusive; further: potency means the concentration at half of the fitted maximal effect)
# Calcium and integrin-binding protein 1 (Homo sapiens), sequence (Q99828 whole entry, looked up): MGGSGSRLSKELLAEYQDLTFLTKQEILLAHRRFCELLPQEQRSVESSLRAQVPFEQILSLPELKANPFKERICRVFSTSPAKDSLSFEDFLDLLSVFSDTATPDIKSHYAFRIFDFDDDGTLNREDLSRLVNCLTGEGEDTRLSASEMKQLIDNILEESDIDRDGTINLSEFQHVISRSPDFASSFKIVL
# Outline: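 Fluorescence polarization competition: GST-tagged CIB1 (1 uM final) preincubated with compound 15 min at room temperature, then FITC-labelled alphaIIb peptide (100 nM final) added. After 15 min at room temperature, polarization read at Ex 480/Em 540.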
# [4] = Primary qHTS for Huh7 cytotoxicity: counterscreen for inhibitors of MERS-S pseudotyped particle cell entry (AID 1479147); further: potency means the concentration at half of the fitted maximal effect
# [5] = Primary qHTS for inhibitors of MERS-S pseudo-typed particle cell entry (AID 1479149); further: nearly all actives have a fitted effect of over 60% in size; further: potency means the concentration at half of the fitted maximal effect
# [6] = target: Calcium and integrin-binding protein 1 (Homo sapiens) (UniProt Q99828); assay: Confirmatory qHTS for Identification of Calcium Integrin Binding Protein 1 (CIB1) Competitor (AID 1508617; active means well fitted curve in the direction sought with a large enough effect; an effect the other way counts as inactive or inconclusive; further: nearly all actives have a fitted effect of over 65% in size)
# Outline: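 FP competition: CIB1-GST (1 uM final) in 5 mM HEPES pH 7.4, 125 mM NaCl, 5 mM CaCl2, 0.01% Tween20 preincubated 15 min RT with compounds (up to 114 uM), then FITC-alphaIIb peptide (100 nM), 15 min RT; Ex 480/Em 540.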
# [7] = target: Calcium and integrin-binding protein 1 (Homo sapiens) (UniProt Q99828); assay: Validation qHTS for Identification of Calcium Integrin Binding protein 1 (CIB1) Competitor (AID 1508618; active means well fitted curve in the direction sought with a large enough effect; an effect the other way counts as inactive or inconclusive; further: potency means the concentration at half of the fitted maximal effect)
# Outline: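 Fluorescence polarization with 1 uM CIB1-GST and 100 nM FITC-alphaIIb peptide in HEPES pH 7.4, NaCl, 5 mM CaCl2, Tween20. Compounds at up to 114 uM final, preincubated with protein 15 min; read after 15 min more at RT.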
# [8] = Primary qHTS for Vero E6 cytotoxicity: counterscreen for inhibitors of SARS-S pseudo-typed particle cell entry (AID 1479150)
# [9] = Confirmatory qHTS for VERO E6 Cytotoxicity Assay: Counterscreen for SARS-CoV-2 CPE Assay (AID 1508605); further: nearly all actives have a fitted effect of over 60% in size; further: potency means the concentration at half of the fitted maximal effect
# [10] = Confirmatory qHTS for activators (rescue) of SARS-CoV-2 Cytopathic Effect (CPE) (AID 1508606); further: potency means the concentration at half of the fitted maximal effect; nearly all actives have a fitted effect of over 70% in size
compound,measurement,setting,value
COc1ccc(Cc2nccc3cc(OC)c(OC)cc23)cc1OC,Potency,[1],14.1 µM (active)
same,Potency,[2],inactive
same,Potency,[3],inactive
COc1cc2nc(N3CCN(C(=O)c4ccco4)CC3)nc(N)c2cc1OC,Potency,[4],inactive
same,Potency,[5],inactive
O[C@@H](c1cc(C(F)(F)F)nc2c(C(F)(F)F)cccc12)[C@H]1CCCCN1,Potency,[1],inactive
same,Potency,[5],inactive
CC[C@@H](CO)NC(=O)[C@@H]1C=C2c3cccc4c3c(cn4C)C[C@H]2N(C)C1,Potency,[1],inactive
same,outcome,[6],inactive
same,Potency,[7],44.7 µM (active)
same,Potency,[3],44.7 µM (active)
NNc1nncc2ccccc12,Potency,[1],inactive
same,Potency,[5],inactive
COc1cc(Nc2c(C#N)cnc3cc(OCCCN4CCN(C)CC4)c(OC)cc23)c(Cl)cc1Cl,Potency,[4],28.2 µM (active)
COc1ccc(-c2cc(=S)ss2)cc1,Potency,[4],inactive
same,Potency,[5],inactive
COc1ccccc1OCC(O)CN1CCN(CC(=O)Nc2c(C)cccc2C)CC1 (stereo not given),Potency,[4],inactive
same,Potency,[5],inactive
same,Potency,[8],inactive
O=C(c1ccc(OCCN2CCCCC2)cc1)c1c(-c2ccc(O)cc2)sc2cc(O)ccc12,Potency,[1],20 µM (active)
same,Potency,[5],11.2 µM (active)
same,Potency,[8],inactive
O=C(O)c1ccc(-n2nc(-c3ccccc3O)nc2-c2ccccc2O)cc1,Potency,[1],inactive
same,Potency,[8],inactive
O=C1N=C(O)CN1/N=C/c1ccc(-c2ccc([N+](=O)[O-])cc2)o1,Potency,[4],inactive
same,Potency,[5],inactive
same,Potency,[8],inactive
Nc1ccn([C@@H]2O[C@H](CO)[C@@H](O)C2(F)F)c(=O)n1,Potency,[1],0.794 µM (active)
same,Potency,[8],inactive
CC(C)C(=O)Nc1ccc([N+](=O)[O-])c(C(F)(F)F)c1,Potency,[4],inactive
same,Potency,[5],22.4 µM (active)
CN1CCC[C@@H]1CCO[C@](C)(c1ccccc1)c1ccc(Cl)cc1,Potency,[1],10 µM (active)
same,Potency,[5],4.47 µM (active)
same,Potency,[8],inactive
same,Potency,[9],inactive
same,Potency,[10],10 µM (active)
CC(C)C[C@H](NC(=O)[C@H](Cc1ccccc1)NC(=O)c1cnccn1)B(O)O,Potency,[1],inactive
same,Potency,[5],inactive
C=C(C)[C@H]1Cc2c(ccc3c2O[C@@H]2COc4cc(OC)c(OC)cc4[C@@H]2C3=O)O1,Potency,[1],inactive
same,Potency,[5],inactive
same,Potency,[7],inactive
same,Potency,[3],inactive
CNCC[C@@H](Oc1ccccc1C)c1ccccc1,Potency,[1],inactive
same,Potency,[8],inactive
CC(CCc1ccccc1)NC(C)C(O)c1ccc(O)cc1 (stereo not given),Potency,[1],inactive
same,Potency,[5],inactive
same,Potency,[8],inactive
same,Potency,[7],inactive
same,Potency,[3],inactive
CC1(C)S[C@@H]2[C@H](NC(=O)[C@H](N)c3ccccc3)C(=O)N2[C@H]1C(=O)O,Potency,[4],inactive
same,Potency,[5],inactive
same,Potency,[8],inactive
COC(=O)CCc1ccc(OCC(O)CNC(C)C)cc1 (stereo not given),Potency,[4],inactive
same,Potency,[5],inactive
same,Potency,[8],inactive
N=C(N)c1ccc(OCCCCCOc2ccc(C(=N)N)cc2)cc1,Potency,[4],inactive
CCC(C)(C)C(=O)O[C@H]1C[C@@H](C)C=C2C=C[C@H](C)[C@H](CC[C@@H]3C[C@@H](O)CC(=O)O3)[C@H]21,Potency,[4],inactive
same,Potency,[5],inactive
C[C@]12CC[C@@H]3c4ccc(O)cc4C[C@@H](CCCCCCCCCS(=O)CCCC(F)(F)C(F)(F)F)[C@H]3[C@@H]1CC[C@@H]2O (stereo not given in full),Potency,[4],inactive
same,Potency,[5],inactive
same,Potency,[8],inactive
Cc1ccccc1C(=O)Nc1ccc(C(=O)N2CCCC(O)c3cc(Cl)ccc32)c(C)c1 (stereo not given),Potency,[4],inactive
same,Potency,[5],inactive
same,Potency,[8],inactive
CN1CCN(CCCN2c3ccccc3Sc3ccc(Cl)cc32)CC1,Potency,[1],22.4 µM (active)
same,Potency,[8],inactive
same,Potency,[9],20 µM (active)
CCN(CC)CCNC(=O)c1c(C)[nH]c(/C=C2\C(=O)Nc3ccc(F)cc32)c1C,Potency,[4],31.6 µM (active)
same,Potency,[5],11.2 µM (active)
CC(=O)N(O)CCCCCNC(=O)CCC(=O)N(O)CCCCCNC(=O)CCC(=O)N(O)CCCCCN,Potency,[1],inactive
same,Potency,[5],inactive
same,Potency,[8],inactive
COc1cc(C(C)=O)ccc1OCCCN1CCC(c2noc3cc(F)ccc23)CC1,Potency,[1],22.4 µM (active)
same,Potency,[9],inactive
same,Potency,[10],11.2 µM (active)
Cc1oncc1C(=O)Nc1ccc(C(F)(F)F)cc1,Potency,[1],inactive
same,Potency,[5],inactive
Cc1ccc(-n2[nH]c(C)c(N=Nc3cccc(-c4cccc(C(=O)O)c4)c3O)c2=O)cc1C,Potency,[1],inactive
same,Potency,[8],inactive
NC(=O)N/N=C/c1ccc([N+](=O)[O-])o1,Potency,[1],inactive
same,Potency,[5],inactive
same,Potency,[8],inactive
CCCCc1nc(Cl)c(CO)n1Cc1ccc(-c2ccccc2-c2nn[nH]n2)cc1,Potency,[4],inactive
same,Potency,[5],inactive
same,Potency,[8],inactive
COC(=O)C1=C(C)NC(C)=C(C(=O)OCC(C)C)C1c1ccccc1[N+](=O)[O-] (stereo not given),Potency,[1],35.5 µM (active)
same,Potency,[8],inactive
Nc1nc(N)c2nc(-c3ccccc3)c(N)nc2n1,Potency,[1],inactive
same,Potency,[5],inactive
same,Potency,[8],inactive
COc1ccc([C@@H]2Sc3ccccc3N(CCN(C)C)C(=O)[C@@H]2OC(C)=O)cc1,Potency,[4],inactive
same,Potency,[5],inactive
same,Potency,[8],inactive
CN(C/C=C/C#CC(C)(C)C)Cc1cccc2ccccc12,Potency,[4],inactive
same,Potency,[5],inactive
same,Potency,[8],inactive
CN1CCN(C2=Nc3cc(Cl)ccc3Nc3ccccc32)CC1,Potency,[4],inactive
same,Potency,[5],inactive
same,Potency,[8],inactive
CC(C)(C(=O)O)c1ccc(C(O)CCCN2CCC(C(O)(c3ccccc3)c3ccccc3)CC2)cc1 (stereo not given),Potency,[4],inactive
same,Potency,[5],inactive
same,Potency,[8],inactive
CC(C)NC[C@@H](O)COc1ccc(CC(N)=O)cc1,Potency,[4],inactive
same,Potency,[5],inactive
same,Potency,[8],inactive
